From PubChem BioAssay AID485360 (National Center for Advancing Translational Sciences (NCATS), 2010)
Several values for one entry are separate records, joined by “and”; a condition that tells them apart may be missing. Equal entries are not always repeated. Hit rate of the full screen: of about 230,000 compounds, about 1,500 (0.65%) were called active. Not shown: some 3% with an inconclusive outcome. Calls come from the whole dose curve; as a rule, active = well fitted inhibition curve with a large enough effect; inconclusive = small, poorly fitted or top-dose-only effect; inactive = no such curve, though single readings can be large or run the other way. The entries come from a sample that favours actives as a whole. Where a structure was tested more than once in an assay, its records may differ in their call.

target: Lethal(3)malignant brain tumor-like protein 1 (Homo sapiens) (UniProt Q9Y468); experiment: qHTS Assay for the Inhibitors of L3MBTL1; conditions: AlphaScreen L3MBTL1–H3K9me1 peptide binding; series mostly up to 57.1 µM; activity, negative = inhibition: at the top concentration; note: nearly all actives have a fitted effect of over 60% in size
Sequence (Q9Y468 whole entry, looked up): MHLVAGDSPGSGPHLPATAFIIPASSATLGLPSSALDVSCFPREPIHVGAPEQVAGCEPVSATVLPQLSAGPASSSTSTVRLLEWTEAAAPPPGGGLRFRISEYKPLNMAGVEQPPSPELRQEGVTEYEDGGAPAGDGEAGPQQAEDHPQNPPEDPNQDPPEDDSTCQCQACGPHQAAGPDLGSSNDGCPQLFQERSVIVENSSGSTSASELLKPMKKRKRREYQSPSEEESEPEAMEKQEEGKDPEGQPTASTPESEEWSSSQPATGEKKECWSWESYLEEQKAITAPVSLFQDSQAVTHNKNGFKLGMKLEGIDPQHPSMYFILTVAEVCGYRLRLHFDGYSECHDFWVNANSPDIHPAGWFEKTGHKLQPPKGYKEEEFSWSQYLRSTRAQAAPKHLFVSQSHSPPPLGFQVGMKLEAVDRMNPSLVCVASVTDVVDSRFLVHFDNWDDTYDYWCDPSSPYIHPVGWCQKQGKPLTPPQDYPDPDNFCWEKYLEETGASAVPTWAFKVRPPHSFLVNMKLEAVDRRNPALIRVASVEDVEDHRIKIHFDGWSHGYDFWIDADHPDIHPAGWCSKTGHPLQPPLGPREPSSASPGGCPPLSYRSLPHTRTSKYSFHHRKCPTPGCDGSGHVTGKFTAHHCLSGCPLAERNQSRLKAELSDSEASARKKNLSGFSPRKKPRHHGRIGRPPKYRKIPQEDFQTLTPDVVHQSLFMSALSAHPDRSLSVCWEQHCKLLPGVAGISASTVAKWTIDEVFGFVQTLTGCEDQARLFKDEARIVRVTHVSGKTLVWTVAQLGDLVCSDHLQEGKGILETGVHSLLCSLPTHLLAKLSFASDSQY
Description: The histone code is comprised of many post-translational modifications that occur mainly in histone tail peptides. The identity and location of these marks are read by a variety of histone binding proteins that are emerging as important regulators of cellular differentiation and development and are increasingly being implicated in numerous disease states. Small molecule probes that disrupt the interaction between histone binding proteins and chromatin would enable a systematic chemical biology study of proteins that read the histone code and could potentially reveal new targets for drug discovery. However, no such small molecules are known. This dearth of quality molecular probes can largely be attributed to the novelty of the target class and the lack of screening assays. This proposal details the development of the first high-throughput screening assay for the discovery of inhibitors of methyl-lysine binding proteins and how it can be be used to initiate a full-scale discovery effort for antagonists of histone binding proteins. Specifically, this work focuses on an AlphaScreen(tm)-based HTS assay for Malignant Brain Tumor (MBT) domain-containing proteins, which bind to the lower methylation states of lysine residues present in histone tail peptides.
To each well, 2 uL of L3MBTL1 protein (final 50 nM) and 1 uL biotinylated histone peptide monomethylated at Lys9 [b-AHA-H3(1-15)K9me1] (final 75 nM) was added using a nanoliter dispenser. Formation of a protein-peptide complex proceeded at room temperature for 30 min. A Kalypsys pin-tool was employed to transfer 23 nL of library compound solution in DMSO to each well. Cefsulodin, found in a pilot screen of the LOPAC library to be a weak inhibitor of L3MBTL1 binding, was used as an intraplate control with a 16-point titration in duplicate. Following a 30 min incubation of the protein-peptide complex with compounds at room temperature, a mixture of 40 ug/mL each streptavidin-coated donor and nickel chelate acceptor AlphaScreen beads (final 10 ug/mL) was added in a 1 uL dispense for a final volume of 4 uL. Plates were incubated, protected from the light for 30 min at room temperature. Microplates were then be read on an EnVision multilabel plate reader using the 1,536 plate HTS AlphaScreen aperture (excitation time 80 ms, measurement time 240 ms).
% is set by controls: 0 for no effect and ±100 for the full control effect; potency is the fitted concentration of half-maximal effect.

SMILES | activity, negative = inhibition | Potency
O=C(CSc1nc2ccccc2c(=O)n1-c1ccccc1F)N1CCOCC1 | 2.61% (inactive) | –
Cc1cccc(N=C2NC(=O)/C(=C/c3cn(C)c4ccccc34)S2)c1 | -12.5% (inactive) | –
CN(C)c1ccc(Nc2c3c4c(cccc4n(C)c2=O)C(=O)c2ccccc2-3)cc1 | – | 7.94 µM (active)
CCOc1cc(N2CCOCC2)c(OCC)cc1NC(=O)COc1cccc2cccnc12 | -2.29% (inactive) | –
Cc1ccccc1Nc1nc(N)nc(CSc2ccccc2)n1 | -6.78% (inactive) | –
COc1ccc2c(CC(=O)NNC(=O)c3ccccc3F)coc2c1 | 1.74% (inactive) | –
CCOC(=O)c1sc2nc(CSc3ccccc3)[nH]c(=O)c2c1C | 6.68% (inactive) | –
Cc1c(NS(=O)(=O)c2ccc(NC3CCCC3)c([N+](=O)[O-])c2)c(=O)n(-c2ccccc2)n1C | -7.18% (inactive) | –
Oc1c(CN2CCCC2)cc(COCc2ccccc2)c2cccnc12 | – | inactive and 28.2 µM (active)
COc1ccc(-c2noc(CCC(=O)N3CCN(c4cccc(C)c4)CC3)n2)cc1 | -5.84% (inactive) | –
CCOc1ccc(NC(=O)c2ccc(NC(=O)COC(=O)c3ccc(NC(=O)CC#N)cc3)cc2)cc1 | – | 1.58 µM (active)
CC(C)[C@H](NC(=O)N1c2ccccc2NC(=O)[C@@H]1C(C)C)C(=O)N[C@H](C(=O)O)c1ccccc1 | -10% (inactive) | –
O=[N+]([O-])c1ccc(C=Nc2ccc(Cl)cc2Cl)s1 | – | 25.1 µM (active)
O=C(COC(=O)c1ccco1)Nc1ccc(Cl)cn1 | -4.51% (inactive) | –
CC(OC(=O)c1ccc(S(=O)(=O)N2CCOCC2)cc1)c1ccccc1 (stereo unspecified) | 11.6% (inactive) | –
O=C1CCCC(O)=C1N=Nc1ccc2ncsc2c1 | – | 25.1 µM (active)
Cc1cc(C)c2nc(-c3ccco3)cc(C(=O)O)c2c1 | – | 3.16 µM (active)
Cc1nn(Cc2ccccc2)c(C)c1C(=O)N1CCN(CC(=O)Nc2ccccc2Cl)CC1 | 4.62% (inactive) | –
Cc1c(NC(=O)/C=C/C(=O)O)cccc1[N+](=O)[O-] | 4.64% (inactive) | –
O=C(OCC(=O)N1CCCCCC1)c1cnc(Cl)c(Cl)c1 | 0.852% (inactive) | –
CCc1nnc(NC(=O)/C=C/c2ccc(C)o2)s1 | 5.81% (inactive) | –
O=C(N/N=C/c1ccco1)c1ccc(C(=O)N/N=C/c2ccco2)o1 | -10.8% (inactive) | –
CCOC(=O)c1sc2nc(C)[nH]c(=O)c2c1C | 3.08% (inactive) | –
COc1cc(CN2CCC(C(N)=O)CC2)ccc1OCc1ccccc1 | 9.88% (inactive) | –
Cc1cc([N+](=O)[O-])ccc1NC1CCCC1 | -12.3% (inactive) | –
CCCCCC(=O)N1CCN(S(=O)(=O)c2ccc3c(c2)OCCCO3)CC1 | 4.12% (inactive) | –

SMILES | activity, negative = inhibition | Potency
Oc1ccc(/C=N/Nc2nc(-c3ccccc3F)nc3ccccc23)c(O)c1 | -26.6% (inactive) | –
O=C(CSc1nnc(COc2ccc(Cl)cc2)n1Cc1ccco1)N1CCNC1=O | -3.91% (inactive) | –
Cc1ccccc1NC(=O)CN1C(=O)N/C(=C\c2cccn2-c2cccc(C(=O)O)c2)C1=O | – | 3.55 µM (active)
O=C1c2ccccc2C(=O)c2c1cccc2N1CCN(Cc2ccccc2)CC1 | – | 14.1 µM (active)
Cc1nc(-c2ccc(F)cc2)c(CC(=O)Nc2cccc(S(=O)(=O)N3CCOCC3)c2)s1 | -4.77% (inactive) | –
CC(=O)N1c2ccc(S(=O)(=O)N3CCCC(C(=O)Nc4ccc(C)cc4C)C3)cc2CC1C (stereo unspecified) | -1.87% (inactive) | –
Cc1ccc(NC(=O)C(c2ccccc2)N2CCN(C(=O)c3ccco3)CC2)cc1 (stereo unspecified) | -8.06% (inactive) | –
O=C(COC(=O)C1CCCO1)Nc1nc(-c2ccc(F)cc2)cs1 (stereo unspecified) | 5.76% (inactive) | –
O=C(COC(=O)c1cccnc1Cl)NC12CC3CC(CC(C3)C1)C2 | 2.98% (inactive) | –
COc1ccccc1Nc1nc(N)nc(CN(C)C2CCCCC2)n1 | – | 15.8 µM (active)
CCOc1ccccc1OCC(=O)Nc1ccccc1C(=O)NC1CC1 | -6.53% (inactive) | –
COc1ccc(-c2nnc(SCC(=O)c3cccs3)o2)c(OC)c1 | -4.94% (inactive) | –
Cc1ccc(-c2nnc(-c3ccc(NC(=O)c4cccs4)cc3)o2)cc1 | 1.12% (inactive) | –
COC(OC)c1ccnc(SCc2ccccc2Cl)n1 | 30.5% (inactive) | –
CSC1=N/C(=C\c2ccc3c(c2)OCO3)C(=O)S1 | -5.37% (inactive) | –
COc1ccc(S(=O)(=O)N2CCOC23CCN(S(=O)(=O)c2ccc([N+](=O)[O-])cc2)CC3)cc1 | -11% (inactive) | –
COc1ccccc1Nc1nc(N)nc(CSC(=S)N2CCOCC2)n1 | -0.65% (inactive) | –
CN(C)c1ccc(C2N(C)C(=O)c3ccccc3N2C)cc1 (stereo unspecified) | -3.44% (inactive) | –
CN(CC(=O)NC1CCN(Cc2ccccc2)CC1)S(=O)(=O)c1ccc(Cl)s1 | -0.592% (inactive) | –
Cc1ccc2nc(-c3ccccc3)cc(C(=O)O)c2c1 | -3.25% (inactive) | –
COc1ccc(Cl)cc1NC(=O)CN(C)C(=O)c1cc2ccccc2cc1OC | -1.92% (inactive) | –
CSc1nnc(SCc2nc3sc(C(=O)O)c(C)c3c(=O)[nH]2)s1 | – | 3.16 µM (active)
c1ccc(NCc2cccc3ccccc23)nc1 | 25.5% (inactive) | –
FC(F)(F)c1nc2ccccc2nc1N/N=C/c1ccc(Cl)cc1 | -3.16% (inactive) | –
CCOC(=O)c1ccccc1NS(=O)(=O)c1c(C)nc2sccn2c1=O | 1.45% (inactive) | –
